Sampled rows, rich in hits. Any-hit rate of the full collection: about 5.7%.
DAX1 inh-1 – DAX1 (NR0B1) inhibitors, primary screen, cell-based, HEK293, Gal4-DAX1, luciferase luminescence; Nuclear receptor subfamily 0 group B member 1 (Homo sapiens), P51843; HEK293 Gal4-DAX1 luciferase reporter; inhibition, % at 6.75 µM; hit rate 0.99% among 340,000;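 active = inhibition above the mean over all tested compounds plus 3 SD, cut at about 4.2% in these data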;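 also: inhibition shows as a rise in luminescence from relieved DAX1 repression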
AHR activator – AHR activators, primary screen, cell-based, luminescence, luciferase reporter, human. Aryl hydrocarbon receptor (Homo sapiens), P35869. AHR-responsive luciferase reporter cells. activation, % at 5 µM. hit rate 2.5% among 320,000. AID 2796, 2010; in the data active = activation above about 47%
DAX1 inh-2 – DAX1 (NR0B1) inhibitors on StAR promoter, primary screen, cell-based, luminescence, SF-1 (NR5A1), full-length DAX-1. HEK293T StAR-luciferase reporter, SF-1/DAX-1 repression relief. AID 652010, 2013. hit rate 1.1% among 370,000. inhibition, % at 6.8 µM;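 active = inhibition above the mean over all tested compounds plus 3 SD, cut at about 3.6% in these data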;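 also: higher inhibition means more luminescence from relief of DAX-1 repression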
hcDAF-12 act – H. contortus DAF-12 nuclear receptor activators, primary screen, cell-based, luminescence, HEK293, lit1-tk-luc reporter; HEK293 hcDAF-12 lit1-tk-luc reporter; 0% DMSO, 100% Δ7-dafachronic acid; activation, % at 6.8 µM; hit rate 1.4% among 370,000;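 active = activation above the mean of all tested compounds plus 3 SD, cut at about 5.5% in these data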
hgDAF-12 ag – H. glycines DAF-12 receptor agonists, primary screen, cell-based, luminescence, HEK293, GAL4 fusion, UAS-luciferase; HEK293 GAL4-hgDAF12 UAS-luciferase reporter, agonist luminescence; normalized to butyrate control; hit rate 1.8% among 370,000; AID 687014, 2013; Nuclear hormone receptor DAF-12 (Heterodera glycines), GAL4 fusion; activation, % at 6.8 µM;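 active = activation above a cutoff set at the mean of all screened compounds plus 3 SD, cut at about 10% in these data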
ssDAF12 agonist – S. stercoralis DAF-12 nuclear receptor activators, primary screen, cell-based, luminescence, HEK293, GRIP1 co-expression, lit1-tk-luc. Nuclear hormone receptor DAF-12 (Strongyloides stercoralis). HEK293 ssDAF-12/GRIP1 lit1-tk-luc reporter; % of 3 µM dafachronic acid response. activation, % at 6.8 µM. hit rate 1% among 370,000;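 active = activation above the mean over all tested compounds plus 3 SD, cut at about 0.9% in these data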
AHR act confirm – AHR activators, confirmation, cell-based, luminescence, luciferase reporter, human. activation, % at 9 µM. shares compounds with AHR activator. hit rate 87% among 2,300. human cells, AHR-responsive luciferase reporter; in the data active = activation above about 49%;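 also: HepG2 hepatoma cells carrying a DRE-driven firefly luciferase reporter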
PXR act counter – human PXR activators, counter-screen for AHR activator project, cell-based, luciferase luminescence; shares compounds with AHR activator; cell-based PXR reporter; activation, % at 11.6 µM; hit rate 88% among 2,300; in the data active = activation above about 11%;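 also: human hepatoma DPX-2 cells expressing full-length human PXR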
Large screens that a line does not name were inactive (follow-up assays come after a bar, where shown).

CC(=O)N1N=C(c2ccncc2)OC12CCCC2	none
Cc1cc(C)nc(Nc2cccc3ccccc23)n1	AHR activator 131 | AHR act confirm 109 | PXR act counter 19
Nc1c(Cl)c(Cl)nc(C(=O)N/N=C/c2cccnc2)c1Cl	AHR activator 86 (no result: DAX1 inh-1) | AHR act confirm 78 | PXR act counter 40
Cc1ccc(NC(=O)c2cccc(C(F)(F)F)c2)cc1NC(=O)c1[nH]cnc1C(N)=O	AHR activator 119.2 | AHR act confirm 114.4 | PXR act counter 57.4
O=C(Nc1ccc(Cl)cc1F)C1CCN(S(=O)(=O)c2cccc3nonc23)CC1	none
N#CC(C#N)=C1C=CC=CN1/C(=C\c1ccco1)C(=O)c1ccc(Br)cc1	AHR activator 189 | AHR act confirm 180 | PXR act counter 61
COc1ccc(C(=O)c2oc3ccccc3c2NC(C)=O)cc1	AHR activator 172.7 | AHR act confirm 148.2 | PXR act counter 13.9
O=C(/C=C/c1ccco1)NC(=S)Nc1cccc(-c2nc3ccccc3s2)c1	AHR activator 82 | AHR act confirm 118 | PXR act counter 33
N#C/C(=C1/CCCCCN1)c1nc2ccccc2[nH]1	AHR activator 115 | AHR act confirm 144 | PXR act counter 48
Cc1cc(C)c2c(C)c(C(=O)NCc3ccncc3)oc2c1	AHR activator 82.9 | AHR act confirm 73.2 | PXR act counter 24.4
COc1ccc(-c2nn(C)c3sc(C(=O)NCc4ccco4)cc23)cc1OC	AHR activator 134.5 | AHR act confirm 111.6 | PXR act counter 34.9
CC(=O)c1cccc(NC(=O)c2cccc3ccccc23)c1	none
CCOc1cccc(C=NNC(=O)C(=O)Nc2cccc(C(F)(F)F)c2)c1O	none (no result: DAX1 inh-1, AHR activator)
Cn1c2ccccc2c(=O)c2ccc(NCCc3cccs3)cc21	AHR activator 111, DAX1 inh-2 4.1 | AHR act confirm inactive | PXR act counter 113
CCn1nnnc1SCC(=O)Nc1nc2ccccc2s1	AHR activator 86.1 | AHR act confirm 61.1 | PXR act counter 42.0
Cc1ccc(C)c(NC(=O)c2c(Cl)nc3ccccn23)c1	none
COc1ccc(CNC(=O)c2ccc[nH]2)cc1Cl	none
COc1ccc(/C=N/Nc2cc(C)nc(N)n2)cc1	none
COc1ccccc1CC(=O)Nc1ccc2c(c1)OC1(CCCC1)O2	none
Cc1cc(C)n(Cc2cc(C(=O)O)c3ccccc3n2)n1	none
Cc1ccc(C(C[N+](=O)[O-])c2c(C)[nH]n(-c3ccccc3)c2=O)cc1 (stereo not drawn)	none
Cn1nnnc1SCC(=O)Nc1ccc2c(c1)OCO2	AHR activator 103 | AHR act confirm 115 | PXR act counter 17
C/C(=N\N=c1/sc2ccccc2n1C)c1ccccn1	AHR activator 104.3 | AHR act confirm 142.6 | PXR act counter 25.5
COc1ccc(CCNc2nc(-c3ccccn3)cs2)cc1OC	AHR activator 85 | AHR act confirm 80 | PXR act counter 27
CCOc1cc(/C=C/c2ccc3cccc([N+](=O)[O-])c3n2)cc(Cl)c1O	none
CCCN(CCC)CCNC(=O)c1cc2c(=O)n(C)c3ccccc3c2n1C	DAX1 inh-1 5.7, AHR activator 98.0 | AHR act confirm 91.0 | PXR act counter 42.1
CCC(=O)Nc1cccc(-c2csc(-c3ccccc3)n2)c1	AHR activator 105 | AHR act confirm 85 | PXR act counter 21
